Reference: PubChem BioAssay AID624330 (Southern Research Specialized Biocontainment Screening …, 2012)
Screen size: about 340,000 compounds; about 2,100 (0.62%) were called active.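 How the source made its calls: active means first-screen hits whose inhibition reached a set limit at any dose in the follow-up dose series; inconclusive means inhibition above the set first-screen limit but never retested; inactive means the rest.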 Only a sample is shown. Entries with a potency or affinity are not part of this list.

These compounds were tested against Rac GTPase-activating protein 1 (Homo sapiens) (UniProt Q9H0H5) (assay: MgcRacGAP GTPase-activating activity inhibitors, confirmation, biochemical, ADP Hunter fluorescence, primary and confirmatory (AID 624330;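 further: fluorescence reports GDP produced by GAP-driven GTP hydrolysis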)). Conditions: MgcRacGAP-stimulated Rac1 GTP hydrolysis, at 30 µM, hits give high values, GST-tagged Rac1 F28L mutant substrate.
Rac GTPase-activating protein 1 (Homo sapiens), sequence (Q9H0H5 whole entry, looked up): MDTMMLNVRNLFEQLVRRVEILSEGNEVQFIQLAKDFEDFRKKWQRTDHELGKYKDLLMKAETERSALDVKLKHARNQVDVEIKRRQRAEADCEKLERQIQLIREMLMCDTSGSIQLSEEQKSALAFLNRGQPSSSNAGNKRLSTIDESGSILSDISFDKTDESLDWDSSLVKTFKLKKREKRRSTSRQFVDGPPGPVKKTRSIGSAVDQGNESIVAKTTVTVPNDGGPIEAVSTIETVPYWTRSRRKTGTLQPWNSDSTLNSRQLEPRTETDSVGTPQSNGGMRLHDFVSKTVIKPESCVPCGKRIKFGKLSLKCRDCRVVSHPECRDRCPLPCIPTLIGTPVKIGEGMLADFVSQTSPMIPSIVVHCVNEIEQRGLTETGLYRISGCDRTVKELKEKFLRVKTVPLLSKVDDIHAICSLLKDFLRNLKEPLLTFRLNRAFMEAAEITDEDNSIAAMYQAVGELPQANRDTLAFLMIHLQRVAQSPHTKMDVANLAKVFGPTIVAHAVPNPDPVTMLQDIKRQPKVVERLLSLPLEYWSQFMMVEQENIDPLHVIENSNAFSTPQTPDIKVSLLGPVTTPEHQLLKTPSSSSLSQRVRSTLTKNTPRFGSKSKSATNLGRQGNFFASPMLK

inhibition, inactive:
COc1ccc(COCC(O)CN2CCC(CN3C(=O)c4cccc5cccc(c45)C3=O)CC2)cc1OC (stereo unspecified) 5.74%, O=C(c1cc(=O)c2ccccc2o1)N1CCCc2ccccc21 4.48%, O=C(O)CCCC(=O)Nc1nc2n(n1)C(c1ccc(F)cc1)CC(c1ccc(Cl)cc1)N2 (stereo unspecified) -3.19%, Brc1ccc(CSc2nccn2-c2ccccc2)cc1 -2.52%, CCOc1ccc(-c2nnc(-c3ccccc3)n2-c2ccccc2)cc1 1.23%, CCOc1ccc(S(=O)(=O)NCCC(=O)OCC(=O)N2CC(=O)Nc3ccccc32)cc1 2.23%, CCN(CC)S(=O)(=O)c1ccc(Cl)c(NC(=O)COC(=O)c2cc(-c3ccccc3Cl)nc3ccccc23)c1 5.1%, CC(C)N(Cc1nccn1C)C(=O)c1ccc2oc(CCCc3ccccc3)nc2c1 -4.5%, COc1ccc(NC(=O)Nc2ccc(OC)cc2)cc1 4.31%, COc1cc(C(=O)Nc2ccc(N(C)C)cc2)c([N+](=O)[O-])cc1OC 19.1%, Cc1oc(-c2ccccc2)cc1C(=O)Nc1ccccc1 19.3%, COc1ccc(NC(=S)c2ccc(N(C)C)cc2)cc1 6.87%, COc1ccc(NC(=O)c2cc(-c3ccccc3)oc2C)cc1 8.42%, COc1cc(OC)c(C(=O)Nc2ccncc2)cc1OC 6.31%, CCOc1ccccc1C(=O)NCC(=O)NCC(C)(C)N1CCOCC1 3.54%, O=C(C1COc2ccccc2O1)N1CCN(c2nc3c(F)cc(F)cc3s2)CC1 (stereo unspecified) 1.62%, CCOC(=O)C1CCCN(S(=O)(=O)c2c(C)c(C)cc(C)c2C)C1 (stereo unspecified) 3.51%, COC(=O)C1=C(C(=O)c2ccccc2)C(c2cccs2)n2nnnc2N1 (stereo unspecified) 12.1%, CCN(c1ccccc1)S(=O)(=O)c1cccc(C(=O)Nc2cccc(C)n2)c1 16.5%, CCC1CCCCN1C(=O)CSc1nc(N)cc(=O)[nH]1 (stereo unspecified) 9.52%, COc1ccc(Cl)cc1NCCC(O)c1ccc(F)cc1 (stereo unspecified) 10.5%, COc1ccc(C(O)CNc2ccc(C)cc2)cc1 (stereo unspecified) 12.6%, Cc1cccc(NC(=O)c2ccc(COc3ccccc3)o2)n1 -1.27%, CC(C)(CC(=O)OCC(=O)Nc1ccccc1F)CC1=NS(=O)(=O)c2ccccc2N1 8.87%, CCOC(=O)C1(CC2CCCCO2)CCN(C(=O)Nc2ccc(C)c(C)c2)CC1 (stereo unspecified) 8.55%, O=C(NCc1ccccc1)C1=C[C@H](c2csc3ccccc23)C[C@H](OCCCCO)O1 5.83%, COc1cc(/C=N/NC(=O)c2c(C)nnn2-c2nonc2N)ccc1O 21.5%, Cc1nonc1C(=O)N/N=C/c1ccncc1 4.44%, Cc1nonc1C(=O)N/N=C/c1cccc(O)c1 5.55%, Cc1nonc1C(=O)N/N=C/c1ccccc1 7.47%, Cc1nonc1C(=O)N/N=C/c1ccc([N+](=O)[O-])o1 6.74%, COc1cccc(/C=N/NC(=O)c2nnn(-c3nonc3N)c2C(C)C)c1 2.84%, COc1cc(/C=N/NC(=O)c2nnn(-c3nonc3N)c2C(C)C)ccc1OCc1ccccc1 12.2%, Cc1nnn(-c2nonc2N)c1C(=O)N/N=C/c1ccccc1O 5.56%, Cc1cc(NC(=O)COC(=O)c2cc([N+](=O)[O-])ccc2N2CCOCC2)ccc1Br -0.1%, O=C(COc1ccccc1F)NC12CC3CC(CC(C3)C1)C2 9.07%, CCN(CC(=O)Nc1c(F)cccc1F)C(=O)c1ccc(=O)n(C)n1 7.24%, CN(C)CCNC(=O)C(=O)NCC1OCCCN1S(=O)(=O)c1cccs1 (stereo unspecified) 5.17%, CCN(CC)CCN(CC(=O)Nc1c(C)cc(C)cc1C)C(=O)c1ccccc1 14.8%, CCN(CC)C(=O)CSc1nc2ncc(Br)cc2[nH]1 1.23%, CCCCN(C)C(=O)c1ccc2c(c1)N(CC)C(=O)c1ccccc1S2=O (stereo unspecified) 7.28%, O=C(N/N=C/c1ccc(O)cc1O)C(=O)N/N=C/c1ccc(O)cc1O 16.7%, Cc1nonc1C(=O)N/N=C/c1cc2c(cc1Br)OCO2 -12.5%, COc1ccc(/C=N/NC(=O)c2nonc2C)cc1 17.8%, COc1ccc(/C=N/NC(=O)c2nonc2N)cc1OC 11.7%, COc1ccnc(N=CNOCc2ccc(Cl)cc2)c1C#N 13.5%, COc1ccc(NS(=O)(=O)c2c(C)[nH]c(=O)[nH]c2=O)cc1OC 8.91%, Cc1cccc(N(C)S(=O)(=O)c2ccc3[nH]cc(C(=O)N4CCOCC4)c(=O)c3c2)c1 -3.07%, CCOC(=O)Cc1nnc(NCc2ccccc2)c2ccccc12 6.91%, Cc1cccc(N(CC(=O)NCC2CCCO2)C(=O)CCC(=O)Nc2cc(C)on2)c1 (stereo unspecified) 4.72%, COc1cccc(CNc2ccc3c(c2)ncn3C(C)C)c1OC 24.5%, Cn1cnc2cc(NCc3ccccc3Cl)ccc21 26.5%, CC(C)(C)n1cnc2cc(NCc3ccccc3O)ccc21 13.7%, COc1cccc(CNc2ccc3c(c2)nc(C)n3C)c1OC 30.5%, Cc1noc(C)c1NC(=O)Nc1cccc2c1O[C@@H](CN(C)Cc1ccc3c(c1)OCO3)[C@@H](C)CN([C@H](C)CO)C2=O 4.09%, CCN1CCCC1CNC(=O)c1ccc(Sc2ccccc2Cl)c([N+](=O)[O-])c1 (stereo unspecified) 4.96%, Cc1cc(=O)oc2c(CN3CCCCC3)c(O)ccc12 2.34%, Cc1c(O)ccc2c(CN3CCOCC3)cc(=O)oc12 17.9%, Cc1cc(=O)oc2c(CN3CCCC3)c(O)ccc12 6.69%, Cc1ccc2c(CN3CCOCC3)cc(=O)oc2c1C 3.73%, CC1CCN(CC(O)COc2cccc(F)c2)CC1 (stereo unspecified) 2.16%
